Hit rate of the full screen: of about 310,000 compounds, about 1,900 (0.61%) were called active.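 Rule for the calls: active = plate-corrected calcium response at least 3 library SD above typical, normal starting fluorescence, not activating the receptor alone; inactive = the rest.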 This excerpt belongs to a sample that is enriched for actives.
Target: Mas-related G-protein coupled receptor member X1 (Homo sapiens) (UniProt Q96LB2)
Experiment: allosteric enhancers of human MrgX1 signaling – HEK293 cells, Fluo-4 calcium flux, primary screen (AID 588675);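 note: compound read alongside a low EC10 to EC30 dose of BAM8-22 agonist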;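 for B-score: peak minus trough fluorescence over baseline measured at the second addition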
Conditions: MrgX1-HEK293, Fluo-4 calcium flux, FDSS, at 10 µM; stronger effect = higher value

Chain of Mas-related G-protein coupled receptor member X1 (Homo sapiens) (Q96LB2 whole entry, looked up): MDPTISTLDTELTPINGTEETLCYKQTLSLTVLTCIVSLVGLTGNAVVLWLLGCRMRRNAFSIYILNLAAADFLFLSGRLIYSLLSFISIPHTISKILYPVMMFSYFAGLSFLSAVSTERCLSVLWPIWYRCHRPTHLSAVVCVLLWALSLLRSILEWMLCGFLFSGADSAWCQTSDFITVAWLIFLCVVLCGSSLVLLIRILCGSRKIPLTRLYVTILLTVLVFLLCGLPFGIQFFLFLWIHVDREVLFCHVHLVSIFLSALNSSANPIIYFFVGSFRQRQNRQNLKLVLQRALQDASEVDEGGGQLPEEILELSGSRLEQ

SMILES | B-score
O=C(COC(=O)c1ccccc1Br)Nc1nnc(-c2ccccc2)o1 | inactive
Cc1ccc([C@@H]2CC=C(C(=O)O)[C@H](c3cccc(Cl)c3)N2S(=O)(=O)c2ccc(C)cc2)cc1 | inactive
COc1ccc(C(=O)N2CC3(C)CC2CC(C)(C)C3)cc1OC (centres undefined) | inactive
COc1cc(/C=C(\C#N)c2nc3ccccc3[nH]2)ccc1O | inactive
CC(C)CNc1ncnc2c1cnn2Cc1ccc(Cl)cc1 | 7.42 (active)
O=C(Oc1ccc(-c2nnco2)cc1)c1ccc(F)c(S(=O)(=O)N2CCOCC2)c1 | inactive
Cc1ccc(/C=C/C(=O)O)cc1S(=O)(=O)N1CCC(Cc2ccccc2)CC1 | inactive
O=C(c1ccc(OC2CCN(C/C=C/c3ccc(F)cc3)CC2)cc1)N1CCCCC1 | inactive
CC(=O)N1N=C(c2ccncc2)OC1(Cc1ccccc1)Cc1ccccc1 | 7.85 (active)
CC(C)(C)Oc1ncc(Br)c(OC(C)(C)C)n1 | inactive
Cc1c(CCC(=O)O)c(=O)oc2cc3occ(-c4ccccc4)c3cc12 | 7.5 (active)
CC(=O)N1c2ccc(S(=O)(=O)N3CCCC(C(=O)Nc4cccc(F)c4)C3)cc2CC1C (centres undefined) | inactive
COc1cccc(NC(=O)CSc2nnc(Cc3ccc(OC)c(OC)c3)o2)c1 | 10.7 (active)
CCC1=NN2C(=N)/C(=C/c3cc(C)n(-c4ccccc4)c3C)C(=O)N=C2S1 | inactive
CC1(C)CC(=O)CC2(C1)NCC(c1ccccc1Cl)c1c2[nH]c2ccccc12 (centres undefined) | 13.7 (active)
O=C(N/N=C/c1cc2c(cc1Br)OCO2)C1COc2ccccc2O1 (centres undefined) | inactive
Cc1ccccc1-c1n[nH]c(=S)n1C | inactive
COC(=O)c1c(NC(=O)C2CC(C)=C(C)CC2C(=O)O)sc2c1CCCCC2 (centres undefined) | inactive
CCOC(=O)c1ccc(N=C2SC(C(=O)NC)CC(=O)N2CCc2ccccc2)cc1 (centres undefined) | inactive
CCC1(CC)Cc2ccccc2-c2nc3ccccc3c(=O)n21 | inactive
Cc1ccc(-n2cnc3ncnc(-c4ccccc4)c32)cc1 | 7.18 (active)
COc1cccc2c(C)c(C(=O)O)[nH]c12 | inactive
Cc1cc(C(=O)N2CCC(C(=O)O)CC2)c(C(F)(F)F)o1 | inactive
CC(C(=O)N=Nc1c(O)n(C)c2ccc(Br)cc12)n1cnc2ccccc2c1=O (centres undefined) | inactive
CCCCCCCCCCCC(=O)O | inactive
CCCCOc1ccc(N(CC(=O)NC(C)C)C(=O)CCC(=O)Nc2ccccn2)cc1 | inactive
Cc1cc(Nc2ccc(Br)cc2)nc2ccccc12 | inactive
O=C(Nc1ccccc1N1CCCC1)c1ccc2ccccc2c1 | inactive
O=C(Nc1cccc(Cl)c1)c1cc(S(=O)(=O)N2CCCCC2)c[nH]1 | inactive

From PubChem BioAssay AID588675 (Johns Hopkins Ion Channel Center, 2011)
